For test [1], the target named is Thyrotropin-releasing hormone receptor (Homo sapiens) (UniProt P34981). Briefly: qHTS assay to identify small molecule agonists of the thyrotropin-releasing hormone receptor (TRHR) signaling pathway (AID 1346891; calls by dose curve;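 also: HEK293 cells expressing TRHR with calcium dye readout; series mostly up to about 58 µM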). The gist of the method: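 Cells: TRHR-Hek293, seeded and incubated 18 h. Dye loading: 2 h at 37 °C. Compound added from DMSO stock by pin tool. Read-out: kinetic calcium fluorescence over 3 min.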
A general note: qHTS replaces the single test concentration by a dilution series.

A short description of test [2]: Human pregnane X receptor (PXR) small molecule agonists, qHTS cell viability counter screen (AID 1346977). Also: nearly all actives have a fitted effect of over 50% in size. The gist of the method: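 Cytotoxicity counter screen run in the same wells as the PXR luciferase assay, using PXR-Luc HepG2 cells in charcoal-stripped serum medium. Viability: CellTiter-Fluor fluorescence after 24hr compound treatment.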
Test [3] is described as follows: Caspase-3/7 induction in HepG2 cells by small molecules, qHTS assay (AID 1346978). Also: nearly all actives have a fitted effect of over 15% in size. The gist of the method: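 Wild-type HepG2 cells (2,000/well) were settled 5 h at 37 C, 5% CO2, then exposed to compounds in DMSO for 17 h. Caspase-3/7 activity was read by luminescence 30 min after adding Caspase-Glo 3/7 reagent at room temperature.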
A short description of test [4]: Caspase-3/7 induction in CHO-K1 cells by small molecules, qHTS cell viability counter screen (AID 1346979). Also: nearly all actives have a fitted effect of over 35% in size. Put shortly: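 Cytotoxicity counter screen run in parallel with the caspase-3/7 assay: CHO-K1 cells, 16hr compound treatment at 37C, then CellTiter-Fluor for 1hr before fluorescence reading.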
The nature of test [5]: Caspase-3/7 induction in CHO-K1 cells by small molecules, qHTS assay (AID 1346980). Also: nearly all actives have a fitted effect of over 15% in size. Put shortly:
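Wild-type cells were seeded at 1,500 per well and settled 5 hr at 37 C, 5% CO2, then exposed to DMSO-dissolved compounds for 17 hr. Caspase-Glo 3/7 reagent was added, and luminescence was read after 30min at room temperature.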

Test [6] can be described thus: Caspase-3/7 induction in HepG2 cells by small molecules, qHTS cell viability counter screen (AID 1346981). Also: series mostly up to about 92 µM; nearly all actives have a fitted effect of over 30% in size. Put shortly: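 After a 5-hr attachment period at 37 C and 5% CO2, wild-type HepG2 cells received compounds in DMSO. Sixteen hours later CellTiter-Fluor was dispensed and the fluorescent signal quantified after a further hour.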
Test [7] deals with Nuclear receptor subfamily 1 group I member 2 (Homo sapiens) (UniProt O75469). Briefly: Human pregnane X receptor (PXR) small molecule agonists, qHTS assay (AID 1346982). Also: nearly all actives have a fitted effect of over 35% in size. Also: potency is read from the fitted curve at half-maximal effect. The gist of the method: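 Tox21 qHTS; PXR-Luc HepG2; compounds pinned from DMSO; 24 hr, 37 C; ONE-Glo luciferase detection, 30 min room temperature.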
The target in test [8] is Acetylcholinesterase (Homo sapiens) (UniProt P22303). Briefly: Acetylcholinesterase (AChE) small molecule antagonists: colormetric cell-based qHTS assay (AID 1347395; calls by dose curve; also: nearly all actives have a fitted effect of over 30% in size). The gist of the method:
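Cells (SH-SY5Y, 2,000 per well) are seeded and left overnight at 37 C. Compound is added for 30 min, then DTNB and acetylthiocholine for a further 90 min at 37 C before absorbance-based thiocholine detection.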

Test [9] has the same target. Briefly: Acetylcholinesterase (AChE) small molecule antagonists: enzyme-based qHTS assay (AID 1347397; calls by dose curve; also: nearly all actives have a fitted effect of over 55% in size). The following applies: Potency: AChE enzyme activity inhibition; outcome: AChE enzyme activity inhibition. Put shortly: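 Tox21 library chemicals are tested in qHTS format against recombinant human AChE. The enzyme, dispensed at 50 mU/mL, sits with compound for 30 min at room temperature. A DTNB–acetylthiocholine cocktail follows, and colour is read after 10 min.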

Test [10] has the same target. Briefly: Acetylcholinesterase (AChE) small molecule antagonists: fluorescence cell-based qHTS assay (AID 1347398; calls by dose curve; also: nearly all actives have a fitted effect of over 50% in size). Conditions: Potency: AChE activity; outcome: AChE activity. The gist of the method: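 Cellular AChE inhibition: SH-SY5Y cells treated with test chemical for 30 min at 37 C, then acetylthiocholine hydrolysis followed over 40 min at room temperature via thiocholine-reactive Thiolite Green fluorescence (490/520 nm).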

For test [11] the target is unchanged. Briefly: Acetylcholinesterase (AChE) small molecule antagonists: enzyme-based qHTS assay with human liver microsomes (AID 1347399; calls by dose curve; also: nearly all actives have a fitted effect of over 60% in size). Conditions: Potency: qHTS inhibition; outcome: qHTS inhibition. The gist of the method: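 Recombinant human AChE (50 mU/mL in the enzyme mix) and human liver microsomes (0.25 mg/mL final) were preincubated with compound and NADPH (0.25 mg/mL final) for 30 min at 37 C. Acetylthiocholine/DTNB was then added; thiocholine was read colorimetrically after 10 min at room temperature.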

For test [12], the target named is Cytochrome P450 2C9 (Homo sapiens) (UniProt P11712). Briefly: Cytochrome P450 Family 2 Subfamily C Member 9 (CYP2C9) small molecule antagonists: luciferase reporter qHTS assay (AID 1671198). Also: nearly all actives have a fitted effect of over 50% in size. Also: potency is read from the fitted curve at half-maximal effect. Put shortly:
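CYP2C9 activity was measured with a P450-Glo proluciferin substrate. Enzyme–substrate mix was held with compound for 10 min at room temperature, then NADPH regeneration solution was added for 1 h at 37C. Luciferin product was read as luminescence.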
A general note: A reporter such as luciferase makes a cellular process visible.

For test [13], the target named is Voltage-gated inwardly rectifying potassium channel KCNH2 (Homo sapiens) (UniProt Q12809). Briefly: Human Ether-a-go-go-Related Gene (hERG) channel small molecule antagonists: fluorescence cell-based qHTS assay (AID 1671200).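 Also: hERG-expressing U2OS cells given a thallium stimulus after FluxOR II dye loading; series mostly up to about 77 µM; nearly all actives have a fitted effect of over 50% in size.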 The gist of the method:
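Fluorescence at 540 nm emission (480 nm excitation) was recorded kinetically for 2 min at 1-second intervals once the thallium-containing stimulus reached cells previously loaded with FluxOR II dye.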
On the technique in general: The hERG channel carries a current that helps repolarise heart muscle cells.

For test [14], the target named is Cytochrome P450 3A4 (Homo sapiens) (UniProt P08684). Briefly: Cytochrome P450 Family 3 Subfamily A Member 4 (CYP3A4) small molecule antagonists: luciferase reporter qHTS assay (AID 1671201). The gist of the method: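 qHTS, 1536-well. CYP3A4 + proluciferin substrate, cpd 10 min RT → NADPH regen 1 h RT → detection reagent 20 min → luminescence (RLU). Ketoconazole positive control.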

Test [15] has as its target Cytochrome P450 2C19 (Homo sapiens) (UniProt P33261). Briefly: Cytochrome P450 Family 2 Subfamily C Member 19 (CYP2C19) small molecule antagonists: luciferase reporter qHTS assay (AID 1671197). Also: nearly all actives have a fitted effect of over 65% in size. Also: potency is read from the fitted curve at half-maximal effect. The gist of the method:
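CYP2C19 P450-Glo, 1536-well qHTS. Cpd + enzyme/proluciferin substrate 10 min RT; + NADPH regen, 37C 1 h; stop with luciferin detection reagent, 20 min RT, luminescence (RLU). Pos ctrl ketoconazole.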

Test [16] concerns the target Cytochrome P450 1A2 (Homo sapiens) (UniProt P05177). Briefly: Cytochrome P450 Family 1 Subfamily A Member 2 (CYP1A2) small molecule antagonists: luciferase reporter qHTS assay (AID 1671199). Also: nearly all actives have a fitted effect of over 50% in size. Also: potency is read from the fitted curve at half-maximal effect. The gist of the method:
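Room-temperature CYP1A2 reaction with proluciferin substrate: compounds added from DMSO, 10 min preincubation, NADPH regeneration for 1 h. Luciferin detection reagent then added; luminescence recorded as RLU.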

The target of test [17] is Cytochrome P450 2D6 (Homo sapiens) (UniProt P10635). Briefly: Cytochrome P450 Family 2 Subfamily D Member 6 (CYP2D6) small molecule antagonists: luciferase reporter qHTS assay (AID 1671196). Also: nearly all actives have a fitted effect of over 50% in size. Also: potency is read from the fitted curve at half-maximal effect. The gist of the method: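 Room-temperature luminescent CYP2D6 activity assay: compound preincubated 10 min with enzyme–substrate mix, NADPH-initiated reaction 1 h, detection reagent 20 min before reading.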

The target of test [18] is Nuclear receptor subfamily 1 group I member 2 (Rattus norvegicus) (UniProt Q9R1A7). Briefly: Rat pregnane X receptor (rPXR) activation by small molecules, qHTS assay (AID 1346983). Also: nearly all actives have a fitted effect of over 20% in size. Conditions: rPXR luciferase reporter cells, One-Glo luminescence, 24 h; stronger effect = higher value. Put shortly: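 Cell-based rPXR luciferase reporter assay, 2,000 cells per well, rested 5hr at 37 C before compound addition in DMSO, then 24 hr at 37 C. One-Glo reagent was added and luminescence read after 30 min at room temperature.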

The target in test [19] is Nuclear receptor subfamily 1 group I member 2 (Homo sapiens) (UniProt O75469). Briefly: Human pregnane X receptor (PXR) activation by small molecules, qHTS assay (AID 1346985). Also: nearly all actives have a fitted effect of over 40% in size. Put shortly:
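DPX-2 cells (HepG2 co-transfected with a PXR response element and a CYP3A4-promoter luciferase construct) were seeded at 2,000 per well, rested 5 hr at 37C, then exposed to DMSO-dissolved compounds for 24 hr. Activation was read as luciferase luminescence.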

SMILES strings stand for the structures. Several values for one entry are separate records, joined by “and”; a condition that tells them apart may be missing. Identical values can stand only once. Values without a mark were called inactive. Records with an inconclusive call do not appear. Activity calls are given as the source filed them. Unless noted, calls follow the shape of the dose curve; as a rule, active = well fitted curve in the direction sought with a large enough effect in the repeat runs; inconclusive = weak or mixed curves; inactive = no such curve, though single readings can be large; an effect the other way counts as inactive or inconclusive.
% is scaled to controls: 0 for no effect and ±100 for the full control effect.

Sequence of Acetylcholinesterase (Homo sapiens) (P22303 whole entry, looked up): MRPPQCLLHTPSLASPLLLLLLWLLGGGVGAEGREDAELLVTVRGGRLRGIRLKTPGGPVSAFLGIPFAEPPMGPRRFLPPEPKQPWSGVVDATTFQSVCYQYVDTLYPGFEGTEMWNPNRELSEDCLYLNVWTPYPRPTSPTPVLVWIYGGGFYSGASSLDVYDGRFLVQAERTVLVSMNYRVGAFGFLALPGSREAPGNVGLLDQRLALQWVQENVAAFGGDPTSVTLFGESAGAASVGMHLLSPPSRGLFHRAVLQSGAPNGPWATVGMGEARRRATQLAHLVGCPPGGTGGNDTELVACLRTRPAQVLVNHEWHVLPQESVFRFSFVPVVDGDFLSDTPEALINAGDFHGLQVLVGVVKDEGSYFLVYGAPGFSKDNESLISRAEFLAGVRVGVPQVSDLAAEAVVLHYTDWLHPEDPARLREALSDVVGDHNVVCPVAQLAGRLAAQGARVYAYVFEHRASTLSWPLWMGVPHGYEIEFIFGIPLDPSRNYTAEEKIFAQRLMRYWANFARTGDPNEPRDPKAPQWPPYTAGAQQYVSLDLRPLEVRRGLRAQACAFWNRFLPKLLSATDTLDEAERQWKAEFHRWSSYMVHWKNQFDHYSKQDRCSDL
Sequence of Nuclear receptor subfamily 1 group I member 2 (Homo sapiens) (O75469 whole entry, looked up): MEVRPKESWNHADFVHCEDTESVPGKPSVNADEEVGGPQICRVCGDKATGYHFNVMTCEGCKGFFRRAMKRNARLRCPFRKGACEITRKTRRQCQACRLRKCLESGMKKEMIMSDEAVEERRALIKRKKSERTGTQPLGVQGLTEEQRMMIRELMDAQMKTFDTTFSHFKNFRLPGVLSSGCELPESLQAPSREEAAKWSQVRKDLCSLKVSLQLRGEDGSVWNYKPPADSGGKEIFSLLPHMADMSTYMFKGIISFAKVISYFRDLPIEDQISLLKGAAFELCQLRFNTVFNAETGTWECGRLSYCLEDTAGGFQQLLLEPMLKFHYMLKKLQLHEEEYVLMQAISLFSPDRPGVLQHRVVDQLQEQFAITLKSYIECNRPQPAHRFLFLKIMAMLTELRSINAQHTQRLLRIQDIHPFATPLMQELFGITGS
Sequence of Cytochrome P450 2C9 (Homo sapiens) (P11712 whole entry, looked up): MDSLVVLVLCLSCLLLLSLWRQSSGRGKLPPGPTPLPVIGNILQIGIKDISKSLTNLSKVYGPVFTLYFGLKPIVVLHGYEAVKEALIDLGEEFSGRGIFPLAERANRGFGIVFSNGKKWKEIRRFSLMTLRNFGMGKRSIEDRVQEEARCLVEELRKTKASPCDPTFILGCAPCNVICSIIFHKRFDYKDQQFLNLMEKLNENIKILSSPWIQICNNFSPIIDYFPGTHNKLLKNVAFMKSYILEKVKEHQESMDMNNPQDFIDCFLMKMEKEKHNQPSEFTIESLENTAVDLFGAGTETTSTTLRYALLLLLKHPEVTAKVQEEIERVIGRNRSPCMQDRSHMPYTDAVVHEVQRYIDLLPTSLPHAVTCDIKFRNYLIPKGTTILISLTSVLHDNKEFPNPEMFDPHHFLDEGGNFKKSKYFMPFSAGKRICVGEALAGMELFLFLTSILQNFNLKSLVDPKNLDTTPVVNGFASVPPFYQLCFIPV
Sequence of Cytochrome P450 2D6 (Homo sapiens) (P10635 whole entry, looked up): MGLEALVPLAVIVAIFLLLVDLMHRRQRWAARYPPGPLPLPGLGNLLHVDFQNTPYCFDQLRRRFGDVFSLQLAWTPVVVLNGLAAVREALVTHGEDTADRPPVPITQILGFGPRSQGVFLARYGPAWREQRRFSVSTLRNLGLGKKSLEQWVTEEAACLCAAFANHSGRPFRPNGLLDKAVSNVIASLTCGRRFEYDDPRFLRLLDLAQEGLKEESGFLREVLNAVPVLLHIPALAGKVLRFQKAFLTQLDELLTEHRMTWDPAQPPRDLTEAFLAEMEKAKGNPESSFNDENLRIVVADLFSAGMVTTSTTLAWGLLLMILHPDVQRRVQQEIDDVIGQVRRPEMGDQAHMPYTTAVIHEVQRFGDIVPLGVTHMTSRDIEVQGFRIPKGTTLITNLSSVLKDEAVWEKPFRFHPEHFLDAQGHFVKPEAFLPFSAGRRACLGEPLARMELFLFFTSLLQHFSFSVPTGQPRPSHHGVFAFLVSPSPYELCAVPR
Sequence of Cytochrome P450 1A2 (Homo sapiens) (P05177 whole entry, looked up): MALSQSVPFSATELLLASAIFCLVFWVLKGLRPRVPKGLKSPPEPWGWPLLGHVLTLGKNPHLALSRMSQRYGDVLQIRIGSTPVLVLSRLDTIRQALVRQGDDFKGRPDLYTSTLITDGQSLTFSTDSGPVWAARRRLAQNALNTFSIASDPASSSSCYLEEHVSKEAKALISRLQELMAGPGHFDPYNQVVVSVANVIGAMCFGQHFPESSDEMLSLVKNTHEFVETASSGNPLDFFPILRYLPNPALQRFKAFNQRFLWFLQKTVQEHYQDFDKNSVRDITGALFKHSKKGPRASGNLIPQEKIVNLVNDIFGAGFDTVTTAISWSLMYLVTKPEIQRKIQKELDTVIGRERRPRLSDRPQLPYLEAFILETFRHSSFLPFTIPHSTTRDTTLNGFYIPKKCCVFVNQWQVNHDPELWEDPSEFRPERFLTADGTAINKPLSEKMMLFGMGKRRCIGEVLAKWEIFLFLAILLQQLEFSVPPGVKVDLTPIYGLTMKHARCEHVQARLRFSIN
Sequence of Voltage-gated inwardly rectifying potassium channel KCNH2 (Homo sapiens) (Q12809 whole entry, looked up): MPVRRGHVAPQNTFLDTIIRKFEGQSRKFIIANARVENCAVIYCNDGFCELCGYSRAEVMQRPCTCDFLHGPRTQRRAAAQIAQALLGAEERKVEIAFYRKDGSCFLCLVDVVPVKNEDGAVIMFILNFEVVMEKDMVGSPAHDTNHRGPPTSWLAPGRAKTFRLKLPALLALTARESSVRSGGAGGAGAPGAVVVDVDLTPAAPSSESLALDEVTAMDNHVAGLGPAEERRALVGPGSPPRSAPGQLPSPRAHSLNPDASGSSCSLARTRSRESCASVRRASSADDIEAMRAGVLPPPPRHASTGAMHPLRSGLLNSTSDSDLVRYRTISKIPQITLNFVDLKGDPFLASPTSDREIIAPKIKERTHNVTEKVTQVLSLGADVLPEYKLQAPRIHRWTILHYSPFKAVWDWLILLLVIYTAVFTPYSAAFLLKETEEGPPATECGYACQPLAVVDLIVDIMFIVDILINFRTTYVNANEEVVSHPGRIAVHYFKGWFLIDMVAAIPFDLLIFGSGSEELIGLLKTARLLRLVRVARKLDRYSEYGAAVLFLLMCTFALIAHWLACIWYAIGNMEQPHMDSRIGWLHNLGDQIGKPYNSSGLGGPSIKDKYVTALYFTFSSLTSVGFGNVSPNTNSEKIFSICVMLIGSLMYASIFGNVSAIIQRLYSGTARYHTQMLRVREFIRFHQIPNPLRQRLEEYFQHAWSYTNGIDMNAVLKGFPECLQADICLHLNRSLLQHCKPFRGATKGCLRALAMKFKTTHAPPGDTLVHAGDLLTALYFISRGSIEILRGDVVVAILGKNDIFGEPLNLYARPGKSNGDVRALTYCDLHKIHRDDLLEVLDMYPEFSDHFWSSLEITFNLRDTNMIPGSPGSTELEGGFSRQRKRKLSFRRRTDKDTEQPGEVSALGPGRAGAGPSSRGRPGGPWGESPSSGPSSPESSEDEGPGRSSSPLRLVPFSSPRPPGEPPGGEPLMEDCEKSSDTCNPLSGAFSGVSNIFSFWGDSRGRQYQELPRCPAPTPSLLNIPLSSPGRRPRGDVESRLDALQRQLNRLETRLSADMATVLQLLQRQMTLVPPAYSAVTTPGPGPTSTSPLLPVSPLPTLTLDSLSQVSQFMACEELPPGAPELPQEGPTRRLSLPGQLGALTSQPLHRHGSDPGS
Sequence of Cytochrome P450 2C19 (Homo sapiens) (P33261 whole entry, looked up): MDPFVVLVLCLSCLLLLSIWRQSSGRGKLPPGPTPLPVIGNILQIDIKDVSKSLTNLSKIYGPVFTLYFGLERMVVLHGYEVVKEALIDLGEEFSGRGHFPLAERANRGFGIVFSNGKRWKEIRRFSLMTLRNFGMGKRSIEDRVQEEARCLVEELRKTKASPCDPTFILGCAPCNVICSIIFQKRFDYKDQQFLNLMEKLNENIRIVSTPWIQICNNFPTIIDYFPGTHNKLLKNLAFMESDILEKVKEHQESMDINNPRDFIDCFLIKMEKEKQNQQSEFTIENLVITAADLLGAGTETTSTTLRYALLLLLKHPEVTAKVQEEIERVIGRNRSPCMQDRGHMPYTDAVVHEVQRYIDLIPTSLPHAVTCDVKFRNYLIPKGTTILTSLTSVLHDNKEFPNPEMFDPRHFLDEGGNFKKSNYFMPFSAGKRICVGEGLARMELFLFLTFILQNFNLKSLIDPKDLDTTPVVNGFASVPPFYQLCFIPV
Sequence of Thyrotropin-releasing hormone receptor (Homo sapiens) (P34981 whole entry, looked up): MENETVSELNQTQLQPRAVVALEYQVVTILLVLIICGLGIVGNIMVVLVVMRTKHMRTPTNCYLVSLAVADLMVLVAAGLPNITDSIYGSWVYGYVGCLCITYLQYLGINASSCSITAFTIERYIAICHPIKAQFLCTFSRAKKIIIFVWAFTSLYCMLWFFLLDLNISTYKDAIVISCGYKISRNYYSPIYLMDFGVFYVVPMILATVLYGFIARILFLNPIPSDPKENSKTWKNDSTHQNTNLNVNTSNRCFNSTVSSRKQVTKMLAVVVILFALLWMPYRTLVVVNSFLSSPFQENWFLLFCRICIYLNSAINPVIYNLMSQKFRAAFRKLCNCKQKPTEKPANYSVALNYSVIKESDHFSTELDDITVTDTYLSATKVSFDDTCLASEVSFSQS

With `C/C(=N\NC(=O)Nc1cc(F)cc(F)c1)c1ncccc1C(=O)O`, the result in [1], in [3] and in [5] was inactive. Moreover, the Potency result in test [2], in [4], in test [6], in test [7], in test [8] and in [9] was “inactive” throughout. In addition, the Potency result in test [10], in test [11], in test [13] and in test [14] was “inactive” in each case. In [12], the Potency was 10 µM (active) and 12.6 µM (active).
`O=C1CC(=O)NC(=O)N1`: the compound was classed as inactive in test [1], in test [3] and in [5]. In addition, the Potency entry in [2], in [4], in test [6], in test [7], in test [8] and in test [9] was “inactive” each time. For the same compound, the Potency entry in test [10], in test [11], in test [15], in [12], in test [16] and in test [13] was “inactive” each time. Also, the Potency result in test [14] was “inactive”.
Consider `BrCCc1ccccc1`, for which the outcome in test [1], in test [3] and in [5] was inactive. The Potency entry in test [2], in [4], in test [6], in [7], in test [8] and in [9] was “inactive” each time. In addition, the Potency result in test [10], in [11], in test [15], in test [12], in test [16] and in test [13] was “inactive” in each case. Further, in test [14], the Potency entry was “inactive”.
In the case of `CON(C)C(=O)Nc1ccc(Br)cc1`, the outcome in test [1], in [3] and in [5] was inactive. In addition, the Potency result in test [2], in [4], in [6], in test [8], in test [9] and in test [10] was “inactive” each time. In addition, the Potency entry in [11], in test [17], in test [13] and in test [14] was “inactive” throughout. Moreover, the values for the Potency in [7], in test [15] and in [16] were 38.6 µM (active), 35.6 µM (active) and 5.64 µM (active), respectively.
With `CN1COCN(Cc2cnc(Cl)s2)/C1=N\[N+](=O)[O-]`, the compound was called inactive in test [1], in [3] and in test [5]. For the same compound, the Potency entry in [2], in test [4], in test [6], in test [7], in test [8] and in [9] was “inactive” each time. Also, the Potency result in test [10], in test [11], in test [17], in test [15], in [13] and in [14] was “inactive” in each case.
Consider `C=C1CC[C@@]2(O)[C@H]3Cc4ccc(O)c5c4[C@@]2(CCN3CC2CC2)[C@H]1O5`, for which the call in test [1], in test [3] and in test [5] was inactive. For the same compound, the Potency result in test [2], in [4], in test [6], in test [7], in [19] and in [8] was “inactive” throughout. Moreover, the Potency entry in test [9], in test [10], in test [15], in test [12], in test [16] and in test [13] was “inactive” each time. In addition, the Potency result in test [14] was “inactive”. The max activation in [18] is 0.729%. In addition, the Potency in [17] is 2.19 µM (active).
With `O=C(O)C(Cl)Br` (stereo unspecified), the result in test [1], in [3] and in test [5] was inactive. Moreover, the Potency entry in test [2], in test [4], in test [6], in test [7], in [8] and in test [9] was “inactive” throughout. Moreover, the Potency entry in test [10], in test [11], in [15], in test [12], in test [13] and in test [14] was “inactive” throughout.
In the case of `C#CCOC(=O)/C=C(C)/C=C/CC(C)CCCC(C)C` (stereo unspecified), the compound was called inactive in [1], in test [3] and in [5]. Moreover, the Potency result in [2], in [4], in test [6], in [7], in test [8] and in [9] was “inactive” throughout. Further, the Potency entry in test [10], in test [11], in [17] and in test [14] was “inactive” each time. For the same compound, the Potency in test [15] was 79.6 µM (active); in test [12], 31.7 µM (active); in test [16], 28.3 µM (active).

The record behind these values is PubChem BioAssay (Tox21).
